# Experimental data published in PubChem BioAssay (Tox21).
# Results filed as inconclusive are left out. A call without a number means that no potency is given here. The source made the active and inactive calls. Unless noted, the call rests on the fitted dose curve; in most records, active means well fitted curve in the direction sought with a large enough effect in the repeat runs; inconclusive means weak or mixed curves; inactive means no such curve, though single readings can be large; an effect the other way counts as inactive or inconclusive.
# Columns and labels:
# [1] = qHTS assay to identify small molecule antagonists of the peroxisome proliferator-activated receptor delta (PPARd) signaling pathway - cell viability counter screen (AID 743213); further: nearly all actives have a fitted effect of over 50% in size; further: potency means the concentration at half of the fitted maximal effect
# Summary of the method: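 Viability counter-screen, qHTS format: PPARd-bla HEK293H, L165041 300 nM final, 17 h compound exposure at 37 C, CellTiter-Glo luminescence after 30 min RT.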
# [2] = target: Peroxisome proliferator-activated receptor delta (Homo sapiens) (UniProt Q03181); assay: qHTS assay to identify small molecule antagonists of the peroxisome proliferator-activated receptor delta (PPARd) signaling pathway (AID 743215; active means well fitted inhibition curve with a large enough effect in the signal ratio in the repeat runs, not every such curve was filed as active; the % refers to the signal ratio;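 further: cells stimulated with agonist L165041 at 300 nM final during compound exposure; series mostly up to about 62 µM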)
# Summary of the method: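 PPARd-bla HEK293H cells (UAS-bla reporter) preincubated 5 h, then given compound plus 300 nM final L165041 agonist for 17 h at 37 C. Beta-lactamase activity read by LiveBLAzer B/G FRET substrate fluorescence after 2 h at room temperature.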
# [3] = qHTS assay to identify small molecule agonists of the farnesoid-X-receptor (FXR) signaling pathway - cell viability counter screen (AID 743218); further: nearly all actives have a fitted effect of over 45% in size
# Summary of the method: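 FXR-UAS-bla HEK 293T cells exposed to compounds for 16 h at 37C. Cytotoxicity read in the same wells by CellTiter-Glo luminescence after 30 min at room temperature, following the beta-lactamase FRET read.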
# [4] = qHTS assay to identify small molecule antagonists of the farnesoid-X-receptor (FXR) signaling pathway - cell viability counter screen (AID 743221; active means well fitted cell-killing curve with a large enough effect in the repeat runs, not every such curve was filed as active; further: nearly all actives have a fitted effect of over 50% in size)
# Summary of the method: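 Multiplexed counter screen: viability of FXR-bla HEK 293T cells under agonist stimulation by chenodeoxycholic acid (50 uM, final) and test compound for 16 h at 37 C, measured by CellTiter-Glo luminescence in the reporter wells.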
# [5] = target: Vitamin D3 receptor (Homo sapiens) (UniProt P11473); assay: qHTS assay to identify small molecule agonists of the vitamin D receptor (VDR) signaling pathway (AID 743222; calls by dose curve)
# Summary of the method: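 VDR-bla cells plated 4 h at 37 C, then exposed to compounds for 16 h at 37 C. Beta-lactamase reporter activity measured by fluorescence after 2 h room-temperature loading with LiveBLAzer B/G FRET substrate.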
# [6] = target: Vitamin D3 receptor (Homo sapiens) (UniProt P11473); assay: qHTS assay to identify small molecule antagonists of the vitamin D receptor (VDR) signaling pathway (AID 743223; active means well fitted inhibition curve with a large enough effect in the signal ratio in the repeat runs, not every such curve was filed as active; the % refers to the signal ratio)
# Summary of the method: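 Cells carrying a VDR-driven beta-lactamase reporter (VDR-bla) were co-treated with compound and 3 nM final 1alpha,25-dihydroxyvitamin D3 for 16 h at 37C; reporter activity was measured as FRET substrate fluorescence after 2 h at room temperature.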
# [7] = qHTS assay to identify small molecule agonists of the vitamin D receptor (VDR) signaling pathway - cell viability counter screen (AID 743224); further: nearly all actives have a fitted effect of over 50% in size; further: potency means the concentration at half of the fitted maximal effect
# Summary of the method: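 VDR-bla cells, 4 h after plating, exposed to compounds for 16 h at 37C; viability then read in the same wells as CellTiter-Glo luminescence after 30 min at room temperature, following the bla FRET read.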
# [8] = qHTS assay to identify small molecule agonists of the NFkB signaling pathway (AID 1159509; active means well fitted curve in the direction sought with a large enough effect in the signal ratio in the repeat runs, not every such curve was filed as active; the % refers to the signal ratio; further: series mostly up to about 61 µM)
# Summary of the method: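 After overnight attachment, reporter cells received test compounds, DMSO or positive controls and were incubated 5 hr at 37 C. FRET substrate was then added for 1.5 hr at room temperature before dual-emission fluorescence reading.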
# [9] = qHTS assay to identify small molecule agonists of the NFkB signaling pathway - cell viability counter screen (AID 1159515; calls by dose curve; further: series mostly up to about 61 µM; nearly all actives have a fitted effect of over 55% in size)
# Summary of the method: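 NFkB-bla ME-180 cells, 2,000/well, plated overnight at 37 C; compound added for 5 hr at 37 C. Viability read in the same wells as the bla reporter, by CellTiter-Glo luminescence after 30 min at room temperature.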
# [10] = qHTS assay to identify small molecule agonists of the endoplasmic reticulum stress response signaling pathway (AID 1159516; active means well fitted activation curve with a large enough effect in the signal ratio in the repeat runs, not every such curve was filed as active; the % refers to the signal ratio)
# Summary of the method: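 CellSensor ESRE-bla HeLa cells, 1,500 per well, plated overnight, then exposed to compounds for 5 hr at 37 C. Beta-lactamase reporter read with LiveBLAzer B/G FRET substrate after 2 hr at room temperature, 405 nm excitation, 460 and 530 nm emission.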
# [11] = qHTS assay to identify small molecule antagonists of the retinoid-related orphan receptor gamma (ROR-gamma) signaling pathway - cell viability counter screen (AID 1159520); further: nearly all actives have a fitted effect of over 50% in size
# Summary of the method: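 Tet-on ROR gamma CHO cells (1,000/well) were plated 4 hr, given compounds in DMSO for 2 hr at 37 C, then induced with 1 uM final doxycycline for 16 hr. Viability was read as ATP by CellTiter-Glo luminescence after 30 min.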
# [12] = qHTS assay to identify small molecule agonists of the AP-1 signaling pathway - cell viability counter screen (AID 1159525; calls by dose curve; further: nearly all actives have a fitted effect of over 55% in size; further: potency means the concentration at half of the fitted maximal effect)
# Summary of the method: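 ME-180 AP-1-bla, 2500 cells/well, Opti-MEM + 0.5% dialyzed FBS; overnight 37 °C; cpd 15-pt titration, 5 h 37 °C; CellTiter-Glo 30 min RT; luminescence read; normalised to TOAB and DMSO controls.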
# [13] = qHTS assay to identify small molecule agonists of the peroxisome proliferator-activated receptor delta (PPARd) signaling pathway - cell viability counter screen (AID 743211); further: nearly all actives have a fitted effect of over 55% in size; further: potency means the concentration at half of the fitted maximal effect
# Summary of the method: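 Counter screen for cytotoxicity run in parallel with the PPARd reporter screen. Beta-lactamase reporter HEK293H cells exposed to compounds 17 h; ATP-based CellTiter-Glo luminescence quantified viability.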
# [14] = target: Peroxisome proliferator-activated receptor delta (Homo sapiens) (UniProt Q03181); assay: qHTS assay to identify small molecule agonists of the peroxisome proliferator-activated receptor delta (PPARd) signaling pathway (AID 743212; calls by dose curve)
# Summary of the method: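 GeneBLAzer PPARd UAS-bla HEK293H cells (beta-lactamase reporter under UAS control), plated and rested 5 h at 37 C, then exposed to compounds in DMSO at 37 C; LiveBLAzer B/G FRET substrate added, 2 h room temperature, fluorescence read.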
# [15] = target: Bile acid receptor (Homo sapiens) (UniProt Q96RI1); assay: qHTS assay to identify small molecule antagonists of the farnesoid-X-receptor (FXR) signaling pathway (AID 743217; active means well fitted inhibition curve with a large enough effect in the signal ratio in the repeat runs, not every such curve was filed as active; the % refers to the signal ratio)
# Summary of the method: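 FXR-UAS-bla HEK 293T cells (beta-lactamase reporter) given compound plus chenodeoxycholic acid (50 uM final), 16 h at 37C. LiveBLAzer B/G FRET substrate added for 2 h at room temperature; fluorescence read.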
# [16] = target: Bile acid receptor (Homo sapiens) (UniProt Q96RI1); assay: qHTS assay to identify small molecule agonists of the farnesoid-X-receptor (FXR) signaling pathway (AID 743220; active means well fitted activation curve with a large enough effect in the signal ratio in the repeat runs, not every such curve was filed as active; the % refers to the signal ratio)
# Summary of the method: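 Beta-lactamase reporter under UAS control in GeneBLAzer FXR HEK 293T cells (5000/well) measured with LiveBLAzer FRET substrate after 2 h at room temperature. Compound exposure lasted 16 h at 37C.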
# [17] = qHTS assay to identify small molecule antagonists of the vitamin D receptor (VDR) signaling pathway - cell viability counter screen (AID 743225); further: nearly all actives have a fitted effect of over 50% in size; further: potency means the concentration at half of the fitted maximal effect
# Summary of the method: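 HEK293T VDR-bla; cpd + 1a,25-(OH)2D3 3 nM final, 16 h 37C/5% CO2; B/G FRET substrate 2 h RT; then CellTiter-Glo 30 min RT, luminescence.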
# [18] = qHTS assay to identify small molecule agonists of the endoplasmic reticulum stress response signaling pathway - cell viability counter screen (AID 1159517; calls by dose curve)
# Summary of the method: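 Luminescence readout: CellTiter-Glo, 30 min RT, same wells as the ESRE-bla reporter read. HeLa ESRE-bla, 1,500 cells/well, o/n 37 C; cpd 5 hr 37 C/5% CO2.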
# [19] = target: Nuclear receptor ROR-gamma (Homo sapiens) (UniProt P51449); assay: qHTS assay to identify small molecule antagonists of the retinoid-related orphan receptor gamma (ROR-gamma) signaling pathway (AID 1159521)
# Summary of the method: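 Cells were plated, rested 4 h at 37 C, exposed to compounds for 2 h, then given 1 uM final doxycycline hyclate to induce RORγ expression. After 16 h, ONE-Glo luminescence from the ROR response element reporter was measured.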
# [20] = qHTS assay to identify small molecule agonists of the AP-1 signaling pathway (AID 1159526; calls by dose curve)
# Chain of Bile acid receptor (Homo sapiens) (Q96RI1 whole entry, looked up): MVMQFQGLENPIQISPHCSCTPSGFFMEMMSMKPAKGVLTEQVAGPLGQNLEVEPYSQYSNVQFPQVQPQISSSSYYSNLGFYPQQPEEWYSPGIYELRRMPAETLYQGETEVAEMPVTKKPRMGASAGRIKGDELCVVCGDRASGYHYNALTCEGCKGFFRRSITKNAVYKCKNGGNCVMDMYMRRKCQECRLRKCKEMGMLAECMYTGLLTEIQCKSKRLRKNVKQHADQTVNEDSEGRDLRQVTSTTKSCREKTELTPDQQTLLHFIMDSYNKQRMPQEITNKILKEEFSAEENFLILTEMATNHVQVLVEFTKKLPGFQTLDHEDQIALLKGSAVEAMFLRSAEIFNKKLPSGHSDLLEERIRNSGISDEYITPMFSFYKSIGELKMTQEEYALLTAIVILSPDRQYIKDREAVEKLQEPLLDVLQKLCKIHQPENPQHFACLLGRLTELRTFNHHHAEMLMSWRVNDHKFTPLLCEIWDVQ
# Chain of Vitamin D3 receptor (Homo sapiens) (P11473 whole entry, looked up): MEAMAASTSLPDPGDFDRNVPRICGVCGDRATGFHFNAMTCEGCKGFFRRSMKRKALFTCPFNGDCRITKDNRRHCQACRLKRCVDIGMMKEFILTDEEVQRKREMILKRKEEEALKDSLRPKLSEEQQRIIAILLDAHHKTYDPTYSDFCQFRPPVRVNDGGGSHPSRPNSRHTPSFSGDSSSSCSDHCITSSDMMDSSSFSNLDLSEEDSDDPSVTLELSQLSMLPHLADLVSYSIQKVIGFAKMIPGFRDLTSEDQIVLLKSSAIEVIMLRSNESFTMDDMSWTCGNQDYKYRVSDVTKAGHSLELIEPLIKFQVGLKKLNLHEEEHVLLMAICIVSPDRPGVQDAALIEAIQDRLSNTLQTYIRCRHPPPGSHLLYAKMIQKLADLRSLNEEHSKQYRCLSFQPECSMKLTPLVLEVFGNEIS
# Chain of Peroxisome proliferator-activated receptor delta (Homo sapiens) (Q03181 whole entry, looked up): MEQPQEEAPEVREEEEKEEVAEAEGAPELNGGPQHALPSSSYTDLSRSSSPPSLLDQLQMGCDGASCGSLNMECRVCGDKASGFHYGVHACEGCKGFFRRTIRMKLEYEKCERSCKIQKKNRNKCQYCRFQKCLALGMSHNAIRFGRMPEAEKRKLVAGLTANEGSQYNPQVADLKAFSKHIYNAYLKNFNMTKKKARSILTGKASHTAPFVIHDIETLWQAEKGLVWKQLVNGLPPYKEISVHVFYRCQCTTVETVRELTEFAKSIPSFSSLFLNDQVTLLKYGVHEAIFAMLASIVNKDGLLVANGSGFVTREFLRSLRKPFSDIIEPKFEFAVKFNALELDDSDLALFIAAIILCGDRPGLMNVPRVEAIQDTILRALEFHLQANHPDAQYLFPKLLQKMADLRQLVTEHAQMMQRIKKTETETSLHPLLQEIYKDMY
Structure (SMILES),Potency [1],Potency [2],Potency [3],Potency [4],outcome [5],outcome [6],Potency [7],outcome [8],Potency [9],outcome [10],Potency [11],Potency [12],Potency [13],outcome [14],Potency [15],outcome [16],Potency [17],Potency [18],Potency [19],outcome [20]
CCN(C)N=O,inactive,inactive,inactive,inactive,inactive,inactive,inactive,inactive,inactive,inactive,inactive,inactive,–,–,–,–,–,–,–,–
CCCN(CC1CC1)c1c([N+](=O)[O-])cc(C(F)(F)F)cc1[N+](=O)[O-],inactive,inactive,inactive,inactive,–,–,inactive,inactive,inactive,–,inactive,inactive,inactive,inactive,inactive,inactive,inactive,inactive,inactive,inactive
CCCCCC[N+](=O)[O-],inactive,–,inactive,–,–,–,inactive,inactive,inactive,inactive,inactive,inactive,–,–,inactive,inactive,inactive,–,–,inactive
NCCCNCCCN,49.7 µM (active),–,–,–,inactive,–,–,inactive,inactive,inactive,inactive,inactive,–,–,–,–,49.7 µM (active),–,–,inactive
CC(=O)c1cc2c(cc1C)C(C)(C)C(C)CC2(C)C (configuration not stated),inactive,inactive,inactive,inactive,–,inactive,49 µM (active),inactive,inactive,inactive,inactive,49 µM (active),inactive,inactive,–,inactive,inactive,–,–,–
COc1cc(CC(C)N)cc2c1OCO2 (configuration not stated),inactive,inactive,inactive,inactive,–,–,inactive,inactive,inactive,–,inactive,inactive,inactive,inactive,inactive,inactive,inactive,inactive,inactive,inactive
COC(C)(C)CCC[C@H](C)C/C=C/C(C)=C/C(=O)OC(C)C,inactive,–,–,inactive,–,–,–,inactive,inactive,inactive,inactive,inactive,38.9 µM (active),–,–,–,–,–,inactive,inactive
COP(=S)(OC)Oc1cc(Cl)c(I)cc1Cl,inactive,inactive,–,inactive,inactive,–,–,inactive,inactive,inactive,inactive,inactive,–,inactive,inactive,inactive,inactive,–,inactive,–
C=CCOC(C)=O,inactive,–,inactive,inactive,inactive,inactive,inactive,inactive,inactive,inactive,inactive,inactive,inactive,–,inactive,inactive,inactive,–,inactive,inactive
O=C1CN=C(c2ccccc2)c2cc(Cl)ccc2N1CC1CC1,inactive,–,–,inactive,–,inactive,inactive,inactive,inactive,inactive,inactive,inactive,inactive,–,–,–,inactive,–,inactive,inactive
O=C(C(Cl)(Cl)Cl)C(Cl)(Cl)Cl,inactive,inactive,inactive,–,inactive,inactive,inactive,inactive,inactive,–,inactive,inactive,inactive,inactive,inactive,inactive,inactive,inactive,inactive,inactive
Clc1cc(Cl)c(Cl)c(Cl)c1,–,inactive,–,inactive,inactive,inactive,inactive,inactive,inactive,inactive,inactive,inactive,inactive,inactive,–,–,inactive,–,–,inactive
COC(=O)c1cncn1C(C)c1ccccc1 (configuration not stated),inactive,inactive,inactive,inactive,–,–,inactive,inactive,inactive,inactive,inactive,inactive,inactive,inactive,–,–,inactive,–,inactive,inactive
C[C@H]1CNCCc2ccc(Cl)cc21,–,inactive,inactive,inactive,inactive,inactive,inactive,inactive,inactive,inactive,inactive,inactive,inactive,inactive,inactive,inactive,inactive,–,inactive,–
BrCCCCBr,–,–,inactive,inactive,–,–,inactive,inactive,inactive,inactive,inactive,inactive,inactive,–,–,–,inactive,–,inactive,inactive
CN(N=O)c1ccc([N+](=O)[O-])cc1,inactive,–,–,–,inactive,inactive,inactive,inactive,inactive,inactive,inactive,inactive,–,–,inactive,inactive,–,–,inactive,inactive
O=C(O)CC(Cl)C(=O)O (configuration not stated),inactive,inactive,inactive,inactive,–,–,inactive,inactive,inactive,inactive,inactive,inactive,–,–,inactive,inactive,inactive,–,inactive,inactive
O=Cc1ccc2c(c1)OCO2,inactive,inactive,inactive,inactive,inactive,–,inactive,inactive,inactive,–,inactive,inactive,inactive,inactive,inactive,inactive,inactive,inactive,inactive,inactive
ClCC(Br)CBr (configuration not stated),inactive,–,inactive,inactive,–,inactive,inactive,inactive,inactive,inactive,inactive,inactive,inactive,–,–,–,inactive,–,inactive,inactive
